Laboratory results taken from PubChem BioAssay AID624330 (Southern Research Specialized Biocontainment Screening …, 2012).
Screen size: about 340,000 compounds; about 2,100 (0.62%) were called active.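 How the source made its calls: active means first-screen hits whose inhibition reached a set limit at any dose in the follow-up dose series; inconclusive means inhibition above the set first-screen limit but never retested; inactive means the rest.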 A selection follows. Measured potencies and affinities stand elsewhere.

Target: Rac GTPase-activating protein 1 (Homo sapiens) (UniProt Q9H0H5)
Sequence (Q9H0H5 whole entry, looked up): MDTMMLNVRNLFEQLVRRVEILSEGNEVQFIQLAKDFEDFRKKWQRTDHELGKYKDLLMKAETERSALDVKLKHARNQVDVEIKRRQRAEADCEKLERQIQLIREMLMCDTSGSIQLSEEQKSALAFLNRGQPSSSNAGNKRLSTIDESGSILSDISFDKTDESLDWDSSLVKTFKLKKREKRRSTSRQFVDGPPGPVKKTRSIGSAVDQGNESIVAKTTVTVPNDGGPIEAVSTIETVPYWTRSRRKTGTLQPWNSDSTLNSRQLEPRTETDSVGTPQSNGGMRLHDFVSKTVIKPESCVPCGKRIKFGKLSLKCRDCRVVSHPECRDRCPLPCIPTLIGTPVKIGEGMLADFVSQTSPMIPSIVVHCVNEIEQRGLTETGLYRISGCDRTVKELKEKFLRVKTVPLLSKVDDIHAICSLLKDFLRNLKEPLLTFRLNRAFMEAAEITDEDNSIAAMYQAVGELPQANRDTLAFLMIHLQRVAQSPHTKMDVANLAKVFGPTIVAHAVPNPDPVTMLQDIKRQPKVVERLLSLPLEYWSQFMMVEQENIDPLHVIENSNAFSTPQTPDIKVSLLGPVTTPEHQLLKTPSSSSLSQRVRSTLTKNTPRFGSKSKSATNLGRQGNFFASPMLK
Experiment: MgcRacGAP GTPase-activating activity inhibitors, confirmation, biochemical, ADP Hunter fluorescence, primary and confirmatory (AID 624330);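 further: fluorescence reports GDP produced by GAP-driven GTP hydrolysis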
Conditions: MgcRacGAP-stimulated Rac1 GTP hydrolysis, at 30 µM, hits give high values, GST-tagged Rac1 F28L mutant substrate

inhibition, inactive:
CC1=CC(C)(C)NC(=S)N1c1cccc2ccccc12 12.8%
O=C(O)CSc1nnc(Nc2ccccc2)n1-c1ccccc1 1.56%
COc1ccc(/C=C2\SC(=S)N(CC(=O)OCC(=O)Nc3ccc(C)cc3Cl)C2=O)cc1 1.09%
CN1C[C@@H]2[C@@H]3C(=O)N(Cc4ccccc4)C(=O)[C@@H]3[C@](C)(C1=O)N2C(=O)c1ccc(Br)cc1 5.77%
CCC(C(=O)OCC(=O)c1ccc(OC)cc1OC)c1ccccc1 (centres undefined) 5.77%
COc1ccccc1C(=O)NC(=O)COC(=O)c1nc(Cl)ccc1Cl 8.9%
Cc1cc(F)ccc1S(=O)(=O)N1CCCOC1CNC(=O)C(=O)NCc1ccc2c(c1)OCO2 (centres undefined) 2.65%
CCOC(=O)c1ccc(NC(=O)CC2OCCN(CC)C2=O)cc1 (centres undefined) 7.78%
CC(C)C(=O)Nc1cc(S(=O)(=O)Nc2cccc(Cl)c2)ccc1Cl 12.6%
CCCCc1c(C)c(C#N)c2nc3ccccc3n2c1Nc1c(C)n(C)n(-c2ccccc2)c1=O 8.78%
COc1ccc(/C=C/C(=O)OCC(=O)Nc2ccc3c(c2)OCO3)cc1 10.3%
COc1cc(/C=C/C(=O)OCC(=O)Nc2ccc3c(c2)OCCO3)ccc1OCC#N 5.37%
COc1cccc(/C=C/C(=O)OCC(=O)Nc2ccc3c(c2)OCO3)c1 13%
COc1cccc(/C=C/C(=O)OCC(=O)Nc2ccc3c(c2)OCCO3)c1 14.2%
CCOC(=O)CC1C(=O)NCCN1C(=S)NC(=O)c1ccccc1OC (centres undefined) 3.14%
CCN(CC(=O)Nc1ccc(NC(C)=O)cc1)C(=O)c1cn(-c2ccccc2)nc1-c1cccs1 7.68%
COc1ccc(C)cc1NC(=O)NC1CC(=O)N(c2ccc3c(c2)OCCO3)C1 (centres undefined) 10.3%
CCOc1ccc(/C=C\C(C)=N\O)cc1 8.33%
CC(/C=C/c1ccccc1)=N/O 4.32%
COc1ccc(Cl)cc1C(=O)NCCN1CCOCC1 3.67%
Cc1cccc(NS(=O)(=O)c2ccc(C)c(C(=O)NCC(c3ccco3)N3CCCCC3)c2)c1 (centres undefined) 4.69%
COC(=O)c1ccc2c(c1)NC(=O)c1ccccc1S2 8.59%
C/C(=N\NC(=O)c1ccccc1F)c1cccc(NC(=O)c2ccccc2)c1 4.16%
COc1ccc(/C(C)=N/Nc2ccc(C(=O)O)cc2)cc1OC -0.19%
CC(=O)c1ccc2c(c1)N(C)c1ccccc1S2 18.2%
CCOC(=O)Nc1ccc2c(c1)N(C(=O)CN(C)C)c1ccccc1S2 -22.2%
C=CC(=O)N1c2ccccc2Sc2ccc(NC(=O)OCC)cc21 6.2%
C/C(=N\Nc1ccc(C(=O)O)cc1)c1ccc(Br)cc1 14%
C/C(=N\NC(=O)c1ccccc1F)c1cccc(NC(=O)c2ccc(C)cc2)c1 5.2%
Cc1ccc(CN2[C@@H](Cc3ccccc3)C(=O)CS2(=O)=O)cc1 3.43%
O=C(NNC(=O)c1n[nH]c2ccccc12)c1ccccc1 4.79%
CN1CCN(c2cc(C(F)(F)F)nc(-c3ccccn3)n2)CC1 1.81%
C=CCn1c(SCc2ccc(C(=O)OC)cc2)nnc1-c1sc(N)nc1C 3.61%
COc1ccccc1CCNC(=O)NC1CCCCC1 3.38%
Cc1ccccc1N(CC(=O)NCCc1ccccc1)C(=O)c1ccc(N2CCCC2)nc1 -2.74%
COc1cccc(OC)c1C(=O)NC(=S)NCc1cccnc1 6.24%
CCC1CCCCN1C(=O)COc1ccc2c(c1)OCO2 (centres undefined) 2.24%
Cc1ccc(C(=O)c2c3ccc([N+](=O)[O-])cc3[n+]([O-])n2CCCN)cc1 8.83%
C/C(=N\NC(=O)c1ccc(O)cc1)c1cccc(NC(=O)c2ccc(Cl)cc2)c1 8.52%
CC(=O)Nc1cccc(/C(C)=N/NC(=O)c2ccc(O)cc2)c1 0.87%
Cc1cccc(C(=O)Nc2cccc(C(=O)N3CCOCC3)c2)c1 -5.11%
COCCNC(=S)Nc1cc2oc3ccccc3c2cc1OC 17.8%
COCCNC(=S)Nc1cc(OC)c(NC(=O)c2ccco2)cc1OC 3.43%
CC(=O)N1CCc2c(sc(NC(=O)Cc3ccc(C)cc3C)c2C#N)C1 -2.35%
Cc1cccc(-n2cnc(C(=O)N/N=C\c3ccc(Br)cc3)c2)n1 12.1%
Cc1nn(-c2ccccc2)c(C)c1-c1cc(C(=O)N/N=C/c2ccc(O)cc2)[nH]n1 19.3%
COc1ccc(/C=N/NC(=O)c2nc(-c3ccccc3)n(-c3ccccc3)n2)cc1 -5.29%
COc1ccc(/C=N/NC(=O)c2nc(-c3ccccc3)cc(-c3ccccc3)n2)cc1OC 11.2%
COc1ccc(/C=N/NC(=O)c2nc(-c3ccccc3)n(-c3ccccc3)n2)cc1OC 6.46%
Cc1cc(C(=O)N/N=C/c2c(C)nn(-c3ccccc3)c2C)n[nH]1 -3.78%
COc1ccc(/C=N/NC(=O)c2nc(-c3ccccc3)cc(-c3ccccc3)n2)cc1O 24.5%
Cc1cccc(-n2cnc(C(=O)N/N=C/c3ccccc3)c2)n1 6.69%
O=C1CCC2(CC1)NC(=O)N(c1ccccc1)N2 -10.2%
O=C1CNC(=S)N1CCOc1ccccc1 -1.2%
COc1ccc(S(=O)(=O)Nc2cc(C(=O)NCCC(C)C)ccc2N2CCOCC2)cc1 -3.38%
CCOc1ccc(-c2cc(C(=O)N3CCCC3)c3ccccc3n2)cc1 1.87%
CCOC(=O)COc1ccccc1-c1ccno1 5.09%
COc1ccc(S(=O)(=O)Cc2ccc(C(=O)NCC(OC)OC)o2)cc1 5.28%
CCC1C(=O)NCCN1C(=O)c1cc(COc2cc(C)ccc2C)on1 (centres undefined) 13.8%
O=C(NCc1cccnc1)c1ccccn1 3.14%
O=C(Nc1cnccn1)Nc1ccc(Cl)cc1Cl -2.37%
O=C(CCc1c[nH]c2ccccc12)NCCc1ccccc1 7.24%
O=C(CCc1c[nH]c2ccccc12)NCCc1ccc(Cl)cc1 6.06%
Cc1ccc(NC(=O)C(OC(=O)c2cnc(C)cn2)c2ccccc2)c([N+](=O)[O-])c1 (centres undefined) 4.33%
O=C(COc1ccc2cc(Br)ccc2c1)N1CCCC1 8.08%
CCOc1ccc(-c2n[nH]c(C)c2Oc2ccc(OC)cc2)c(O)c1 11%
CCCOC(=O)c1ccc(Oc2c(-c3ccc(O)cc3O)n[nH]c2C)cc1 19.3%
COc1ccc(-c2[nH]ncc2-c2csc(C)n2)c(O)c1 13.3%
Cc1[nH]nc(-c2ccc(O)c(C)c2O)c1Oc1ccccc1 18.4%
O=S(=O)(N/N=C\c1ccccc1O)c1ccc(Cl)cc1 6.73%
O=C1CC(C(=O)Nc2ccc(Cl)cc2)S/C(=N\N=C\c2ccco2)N1 (centres undefined) 10.6%
c1ccc(CCNc2ccnc3cc4ccccc4cc23)cc1 13.8%
COc1ccc(Nc2ccnc3ccccc23)cc1 3.59%
COCCN1C(=O)N(c2ccccc2)C(=O)C1CC(=O)Nc1cc(OC)cc(OC)c1 (centres undefined) -13.2%
COC(=O)C(Cc1cncn1COCc1ccccc1)NC(=O)OC(C)(C)C (centres undefined) 4.31%
Cc1ccc2[nH]c3c(N4CCN(Cc5ccccc5)CC4)ncnc3c2c1 22.2%
c1ccc(CN2CCN(c3ncnc4c3[nH]c3ccccc34)CC2)cc1 20.2%
O=C(CCCc1ccccc1)Nc1ccnn1C1CCN(Cc2ccccc2F)CC1 7.8%
Cc1occc1C(=O)NNC(=O)C1CCCC1 0.63%
COc1ccc(CN2CCN(C)CC2)cc1OCc1ccccc1 8.63%
COc1ccc(CN2CCOCC2)cc1OC 11.6%
COc1ccc(N2CCN(C(C)C(=O)N(C)Cc3ccccc3)CC2)cc1 (centres undefined) 11%
COc1cc(OC)cc(C(=O)N2CCN(Cc3cccc(F)c3)CC2)c1 27.4%
COc1ccc(CN2CCN(C(=O)c3cccc4ccccc34)CC2)cc1OC 30.3%
COc1cccc(CN2CCSCC2)c1 16.8%
CNC(=O)NC(=O)C(C)N1CCN(C/C=C/c2ccccc2)CC1 (centres undefined) -5.37%
COc1ccc(CN2CCC(Cc3ccccc3)CC2)cc1OC 29.4%
O=C(CN(c1ccccn1)S(=O)(=O)c1ccccc1)N/N=C/c1cccc([N+](=O)[O-])c1 6.03%
CC(NC(=O)C1CCN(c2nnc(N3CCCC3=O)s2)CC1)c1ccccc1 (centres undefined) 1.18%
Cc1nn(-c2cc(C(F)(F)F)ccc2Cl)c2nc(C(F)(F)F)[nH]c(=O)c12 6.22%
CCN1C(=O)CC(N2CCN(c3cccc(OC)c3)CC2)C1=O (centres undefined) 7.87%
COc1ccc(CN2CCN(C(C)C(=O)N3CCc4ccccc43)CC2)cc1OC (centres undefined) 7.8%
COc1cc(CN2CCN(Cc3ccc(C)cc3)CC2)c([N+](=O)[O-])cc1OC 31.1%
COc1ccc(CN2CCN(c3ccccc3OC)CC2)c(OC)c1 25.9%
CC(C(=O)N(C)Cc1cccc(F)c1)N1CCN(S(=O)(=O)c2ccc3c(c2)OCCCO3)CC1 (centres undefined) 4.74%
COc1cc(OC)c(OC)cc1CN1CCN(Cc2cccc(F)c2)CC1 9.82%
COc1ccc(CN2CCN(c3ncccn3)CC2)c(OC)c1 9.88%
COc1cc(CN2CCN(Cc3ccc([N+](=O)[O-])cc3)CC2)c([N+](=O)[O-])cc1OC 28.4%
COc1ccc(CN2CCN(S(=O)(=O)c3ccc(F)cc3)CC2)cc1OC 19.8%
